For one assay, the target named is SEMA6D. Put plainly: pooled miR-30 sensor sort-seq; sequence = guide strand. Conditions: shRNA.
On to TATTCTAAGGTACTCAACCTGT, for which the sensor-assay potency score (higher = more potent) was -0.752. Still for that read-out and setting: under TACTTTTTCAATGTCATCCATG stands -0.449. Sequence TTGAATAGTGATAGTCGACAGT registered a sensor-assay potency score (higher = more potent) of -0.481.

A further assay concerns the target SENP1. Described as above. Conditions: shRNA.
In turn, TTGAACTGTCTCTTCTGCTGTA returned a sensor-assay potency score (higher = more potent) of 0.936. Same read-out and setting: under TTATCTGAGTAATAGCTTGGAT stands 0.0199; under TATCAGTTAATTTATGACCTTT, 0.136. Same read-out and setting: next, TAATAGGTAATATTCTTCTTTC: -0.79; TGTACTAACATGTCGCCTCTGA: 0.2; TTTACTTCGCTCCATCAGCATA: -1.5. The same measure, in the same setting: under TACTGGAACTAAGACATCGAGA stands -0.808; under TTGATTGGTCTGTCTTTGGTAA, -0.497; under AACAGTAACAGGAATCTCCTTT, -0.105. The sequence TTCACTGAGAACTTCATCCTGA gave a sensor-assay potency score (higher = more potent) of 0.885.

TAGAGTTTGAATATCTTTGCGT yielded a sensor-assay potency score (higher = more potent) of 0.243. On the same count and under the same terms, under TATTGCAAGAGTATTCTGCAGG stands -0.448.

A further assay has as its target SERPINB7. The assay is described as above. The settings on record: shRNA.
For the sequence TACTTAGAGGTCATTCGCCTTG, the sensor-assay potency score (higher = more potent) is -0.685.

Turning to TTTTCTACAATATTACTTCCTG, the sensor-assay potency score (higher = more potent) worked out at 0.325. Sequence TTCATAATTCTTCTCTATCTTG had a sensor-assay potency score (higher = more potent) of -0.438.

TAGAAGAGTTTCCATATCCTGA: the sensor-assay potency score (higher = more potent) was 0.0524. Sequence TTGATTGTCATCCATCTCTCTG gave a sensor-assay potency score (higher = more potent) of -0.525.

TAAGATTTGTGCATCATCCTTG displayed a sensor-assay potency score (higher = more potent) of 1.22. On the same count and under the same terms, under TAATATTACGTCTAGTGTCTTC stands -0.265; under TTCTACAATATTACTTCCTGTG, -0.132. On the same count and under the same terms, under ATTTCCTTGATTGTCATCCATC stands -1.25; under TTCTTCTCTATCTTGAACTGAG, -0.146; under TTCTCTATCTTGAACTGAGGAA, -0.416.

In another assay the target is SERPINE2. Described as above. Conditions: shRNA.
Turning to TATTTTTGCAAAATTTGCCTTT, the sensor-assay potency score (higher = more potent) was -0.263. Still for that read-out and setting: under TTAATATTTTACCAACTCCATT stands -1.64. The same measure, in the same setting: next, TACAGTGTTCCAGCCATCCTGC: -0.935; ATTCTTAACAAACACGGCGTTA: -0.703; TACAGCTGTGAACTTGGGCAGG: -0.9. As for TATTTTAGTGAATACATGCATT, the sensor-assay potency score (higher = more potent) is -0.736. Turning to TTGTCAATCATATCCCTGGTTT, the sensor-assay potency score (higher = more potent) was -0.515.

Take TTTAACAGAACTATGAAAGATG: the sensor-assay potency score (higher = more potent) was -0.755. TTGTGCTACAGCTGTGAACTTG displayed a sensor-assay potency score (higher = more potent) of -0.393. On the same count and under the same terms, under AACAGAAACACTTGCATCGAGT stands -0.757. Regarding TTGATGAATCAAACATGTCAGT, the sensor-assay potency score (higher = more potent) was -0.681. For the sequence TTCCTCAGTACAGTGTTCCAGC, the sensor-assay potency score (higher = more potent) was -0.117.
Further: reference of the scale not given here.
